These results are taken from PubChem BioAssay.

Active and inactive are the calls of the source.

A short description of test [1]: E. coli DRC41 culture turbidity changes, primary screen, E. coli filamentation inducer project, strain DRC41, OD650, 48 h (AID 1152).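 Note: E. coli MC1000 strain DRC41 lacking acrAB efflux pump and sulA.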 The following applies: E. coli DRC41 (acrAB sulA), higher = more signal, called active from +8 up or from −8 down.
Test [2] can be described thus: small-molecule binders of probe aLefty1, primary screen, biochemical, small-molecule microarray, 635/667 nm fluorescence (AID 1153).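 Note: score merges spot fluorescence with signal-to-noise ratio from the scanned slide images.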 The note with it: higher = more signal.
Test [3] in a line: PSAC antagonists in infected red cells, primary screen, cell-based, P. falciparum Indochina, OD700, 1 h (AID 1154). The following applies: P. falciparum Indochina infected RBC osmotic lysis, higher = more signal, called active from +8 up or from −8 down.
A short description of test [4]: PSAC antagonists in infected red cells, primary screen, cell-based, P. falciparum Indochina, OD700, 2 h (AID 1155).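 Note: lysis reports solute entry through the parasite surface anion channel PSAC; channel blockers reduce lysis of infected cells.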 The following applies: P. falciparum Indochina infected erythrocytes, osmotic lysis OD700; higher = more signal, called active from +8 up or from −8 down.
Test [5] can be described thus: osmotic lysis modulators in infected erythrocytes, primary screen, PSAC antagonist project, cell-based, P. falciparum Indochina, OD700, 3 h (AID 1156). The note with it: higher = more signal, called active from +8 up or from −8 down.
The nature of test [6]: PSAC antagonists in infected red cells, primary screen, cell-based, P. falciparum Indochina, OD700, 18 h (AID 1157). The following applies: P. falciparum Indochina infected erythrocytes, osmotic lysis OD700, 18 h; higher = more signal, called active from +8 up or from −8 down.
Test [7] is described as follows: modulators of S6 phosphorylation in cells, primary screen, cell-based, A549, cytoblot, luminescence, serum-stimulated (AID 1158).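 Note: serum-stimulated A549 lung adenocarcinoma cells; signal is phosphorylated S6 detected by cytoblot immunostaining with HRP secondary.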 The following applies: A549 phospho-S6 cytoblot, 5 h, higher = more signal.
For test [8], the target named is NADPH oxidase 2 (Homo sapiens) (UniProt P04839). In words: NOX2-dependent H2O2 signal modulators, primary screen, NOX inhibitor project, cell-based, HEK293-NOX2, PMA-stimulated, Amplex Red fluorescence (AID 1159). Note: test concentration not given here. The following applies: 45 min, higher = more signal, called active from +8 up or from −8 down.
Chain of NADPH oxidase 2 (Homo sapiens) (P04839 whole entry, looked up): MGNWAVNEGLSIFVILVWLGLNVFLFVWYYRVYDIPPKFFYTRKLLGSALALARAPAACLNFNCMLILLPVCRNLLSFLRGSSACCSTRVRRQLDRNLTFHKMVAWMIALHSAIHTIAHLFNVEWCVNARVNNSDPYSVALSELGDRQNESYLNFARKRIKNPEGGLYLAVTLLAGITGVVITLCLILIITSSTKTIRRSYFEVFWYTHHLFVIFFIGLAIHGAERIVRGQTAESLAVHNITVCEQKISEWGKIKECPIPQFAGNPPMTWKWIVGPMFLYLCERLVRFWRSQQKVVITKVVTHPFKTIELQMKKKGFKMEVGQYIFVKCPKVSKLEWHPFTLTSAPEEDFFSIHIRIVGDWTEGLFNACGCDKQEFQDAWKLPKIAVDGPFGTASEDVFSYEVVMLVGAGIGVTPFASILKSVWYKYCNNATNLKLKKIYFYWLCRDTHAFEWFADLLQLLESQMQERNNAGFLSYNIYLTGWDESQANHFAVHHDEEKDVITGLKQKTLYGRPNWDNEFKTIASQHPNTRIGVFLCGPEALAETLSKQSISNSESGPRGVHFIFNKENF
Test [9] has as its target NADPH oxidase 4 (Homo sapiens) (UniProt Q9NPH5). The test can be described thus: NOX4-dependent H2O2 signal modulators, primary screen, NOX inhibitor project, cell-based, HEK293-NOX4, tetracycline-induced, Amplex Red fluorescence (AID 1160). The following applies: 45 min, higher = more signal, called active from +8 up or from −8 down.
For test [10], the target named is NADPH oxidase 5 (Homo sapiens) (UniProt Q96PH1). The test can be described thus: NOX5-dependent H2O2 signal modulators, primary screen, NOX inhibitor project, cell-based, HEK293-NOX5, Amplex Red fluorescence (AID 1161). The note with it: HEK293-NOX5, ionomycin, 45 min, higher = more signal.
Chain of NADPH oxidase 5 (Homo sapiens) (Q96PH1 whole entry, looked up): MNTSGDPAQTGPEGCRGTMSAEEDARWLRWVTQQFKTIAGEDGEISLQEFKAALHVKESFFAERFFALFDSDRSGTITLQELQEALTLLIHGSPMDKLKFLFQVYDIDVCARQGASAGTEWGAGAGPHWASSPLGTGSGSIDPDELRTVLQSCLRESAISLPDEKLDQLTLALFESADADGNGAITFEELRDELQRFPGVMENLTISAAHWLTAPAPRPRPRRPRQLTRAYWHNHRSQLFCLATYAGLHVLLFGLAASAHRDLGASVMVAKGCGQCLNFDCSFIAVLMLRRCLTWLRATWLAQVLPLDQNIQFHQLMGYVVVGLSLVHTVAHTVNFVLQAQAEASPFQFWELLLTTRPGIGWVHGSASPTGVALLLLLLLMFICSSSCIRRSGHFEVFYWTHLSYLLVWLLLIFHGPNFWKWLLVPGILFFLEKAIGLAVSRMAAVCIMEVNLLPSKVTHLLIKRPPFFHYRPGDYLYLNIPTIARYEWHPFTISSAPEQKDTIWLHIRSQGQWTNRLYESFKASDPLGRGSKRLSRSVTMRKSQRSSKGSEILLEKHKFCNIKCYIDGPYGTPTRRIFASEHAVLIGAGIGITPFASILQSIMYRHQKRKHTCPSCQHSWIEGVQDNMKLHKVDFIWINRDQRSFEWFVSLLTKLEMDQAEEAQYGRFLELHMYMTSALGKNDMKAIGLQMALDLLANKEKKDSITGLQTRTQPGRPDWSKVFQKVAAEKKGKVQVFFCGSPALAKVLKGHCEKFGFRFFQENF
Test [11] is described as follows: A549 cell viability effects, profiling panel, calcein-AM fluorescence, 48 h, basal (AID 1162). Note: test concentration not given here. The note with it: higher = more signal.
The nature of test [12]: adipocyte viability effects, profiling panel, cell-based, 3T3-L1 adipocytes, calcein-AM fluorescence, 48 h, basal (AID 1163). Note: test concentration not given here. The following applies: 3T3-L1 adipocytes viability, higher = more signal.
The nature of test [13]: HepG2 cell viability effects, profiling panel, calcein-AM fluorescence, 48 h, basal (AID 1164). Note: test concentration not given here. The note with it: higher = more signal.
Test [14] is described as follows: MM1S cell viability effects, profiling panel, calcein-AM fluorescence, 48 h, basal (AID 1165).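 Note: viability of MM1S multiple myeloma cells under basal unstimulated conditions; test concentration not given here.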 The note with it: higher = more signal.
Test [15] is described as follows: basal RPMI8226 viability, no added stimulus, profiling panel, cell-based, calcein-AM fluorescence, 48 h, PK04 Diversity Set (AID 1166).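 Note: cells grown under basal conditions without added stimulus; test concentration not given here.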 The note with it: RPMI8226 myeloma viability, higher = more signal.
A short description of test [16]: basal HepG2 mitochondrial membrane potential changes, profiling panel, cell-based, JC-1 fluorescence, 24 h, 100 nL compound (AID 1167). Note: test concentration not given here. The note with it: higher = more signal.
A short description of test [17]: basal 3T3-L1 adipocyte mitochondrial potential changes, profiling panel, cell-based, JC-1 fluorescence, 3T3-L1 adipocytes, 24 h, 100 nL compound (AID 1168). Note: test concentration not given here. The note with it: JC-1 mitochondrial fluorescence, higher = more signal, called active from +8 up or from −8 down.
A short description of test [18]: basal RPMI8226 mitochondrial membrane potential changes, profiling panel, cell-based, JC-1 fluorescence, 24 h, 100 nL compound (AID 1169). Note: test concentration not given here. The note with it: RPMI8226 myeloma, JC-1 mitochondrial potential fluorescence, higher = more signal.
Test [19] is described as follows: basal MM1S mitochondrial membrane potential changes, profiling panel, cell-based, JC-1 fluorescence, 24 h, 100 nL compound (AID 1170). Note: test concentration not given here. The following applies: higher = more signal.
A short description of test [20]: A549 lung cancer cell viability effects, profiling panel, resazurin fluorescence, 24 h, PK04 Diversity Set (AID 1171). Note: test concentration not given here. The note with it: higher = more signal, called active from +8 up or from −8 down. Background: Resazurin is reduced to fluorescent resorufin, in cell work by metabolically active cells.

Chain of NADPH oxidase 4 (Homo sapiens) (Q9NPH5 whole entry, looked up): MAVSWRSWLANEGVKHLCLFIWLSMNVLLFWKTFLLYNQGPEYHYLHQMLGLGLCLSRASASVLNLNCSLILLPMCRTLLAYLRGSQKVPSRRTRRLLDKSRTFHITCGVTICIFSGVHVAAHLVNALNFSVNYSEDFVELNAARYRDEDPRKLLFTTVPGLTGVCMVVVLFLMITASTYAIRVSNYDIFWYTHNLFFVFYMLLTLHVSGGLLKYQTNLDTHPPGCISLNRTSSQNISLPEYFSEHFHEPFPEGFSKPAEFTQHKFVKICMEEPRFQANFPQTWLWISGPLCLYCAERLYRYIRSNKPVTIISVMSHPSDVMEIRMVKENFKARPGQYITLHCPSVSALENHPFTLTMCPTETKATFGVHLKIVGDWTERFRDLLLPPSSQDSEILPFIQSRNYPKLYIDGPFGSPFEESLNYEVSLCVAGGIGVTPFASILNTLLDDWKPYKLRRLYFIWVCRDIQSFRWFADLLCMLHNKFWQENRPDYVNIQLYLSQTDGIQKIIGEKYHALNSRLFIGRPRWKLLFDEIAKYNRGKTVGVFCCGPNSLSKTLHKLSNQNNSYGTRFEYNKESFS

On to `CO[C@H]1COC(=O)[C@H](C)NC(=O)CC=C[C@@H](C)[C@H](OC)COC(=O)[C@@H](OCc2ccccc2)C=C[C@@H]1C`, for which the z-score in [1] was 0.31 (inactive); in test [3], -0.352 (inactive); in test [4], 0.101 (inactive); in [5], 0.912 (inactive); in [6], 0.378 (inactive); in test [7], -0.191. Moreover, the z-score is 1.18 (inactive) in test [8]; 0.332 (inactive) in [9]; -0.017 in test [10]; 0.0192 in test [11]; 0.0912 in test [12]; 0.645 in test [13]. Besides, the z-score in test [14] is -0.144; in [15] it was -0.646; in test [16], 0.00399; in test [17], -0.29 (inactive); in test [18] it was -0.0466; in test [19], 0.474. Besides, in test [20], the z-score was 0.703 (inactive). This molecule yielded a composite z-score in test [2] of -0.0544.
In the case of `COC(=O)[C@@H]1CC[C@@H](C)[C@H](c2ccc(Br)cc2)N1`, the z-score in test [1] was -0.394 (inactive); in test [3] it was 0.121 (inactive); in test [4] it was -0.0391 (inactive); in test [5], -0.242 (inactive); in test [6], -0.191 (inactive); in test [7], 0.333. Moreover, the z-score in [8] is -3.29 (inactive); in test [9], -0.185 (inactive); in [10], -0.781; in test [11], 0.376; in [12], 0.931; in [13], 0.232. Besides, the z-score in test [14] was -0.749; in [15], 0.628; in [16], 0.307; in [17], -0.00943 (inactive); in [18], 0.273; in test [19] it was 1.23. In addition, the z-score in [20] was 0.316 (inactive). In test [2], this molecule showed a composite z-score of 0.0962.
For the molecule `COc1ccc(O[C@H]2C=C[C@@H](c3ccccc3)O[C@@H]2COC(=O)CCC(C)=NOC[C@@H](O)[C@H]2O[C@@H]3OC(C)(C)O[C@@H]3[C@H]2O)cc1`, the z-score was -1.89 (inactive) in test [1]; 4.09 (inactive) in test [3]; 1.12 (inactive) in test [4]; 1.11 (inactive) in test [5]; 0.662 (inactive) in [6]; 0.332 in test [7]. Further, the z-score is -1.42 (inactive) in test [8]; 0.0675 (inactive) in test [9]; -1.42 in test [10]; 1.11 in test [11]; -0.519 in [12]; 0.26 in [13]. In addition, the z-score in test [14] is 0.152; in [15], -0.0547; in [16], -0.42; in [17] it was 0.157 (inactive); in [18], -0.299; in test [19], -0.199. Also, the z-score in test [20] is 0.138 (inactive). The composite z-score in test [2] came to 0.0004.
Consider `CC(=O)OC[C@H]1O[C@H](CC=NO[C@H](C)c2cn([C@H](CO)Cc3ccccc3)nn2)C=C[C@@H]1OC(C)=O`, for which the z-score in test [1] was -0.176 (inactive); in test [3] it was 0.639 (inactive); in test [4], 0.103 (inactive); in test [5], 0.238 (inactive); in test [6], 0.391 (inactive); in test [7] it was -0.871. Besides, the z-score in test [8] was -0.0815 (inactive); in test [9] it was 0.835 (inactive); in [10], -1.3; in [11], -0.404; in test [12] it was -0.857; in test [13], -0.0224. Also, the z-score was -0.955 in test [14]; -1.94 in test [15]; -0.485 in [16]; -0.963 (inactive) in test [17]; 0.013 in test [18]; 0.186 in [19]. For the same molecule, the z-score in test [20] was 0.322 (inactive). This molecule gave a composite z-score in test [2] of -0.007.
